Assay [1] deals with Zika virus NS2B-NS3 protease. The experiment in a line: Primary screen GU AMC qHTS for Zika virus inhibitors (AID 1347154).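 Also: 0% = no-inhibitor control and -100% = no-enzyme control; nearly all actives have a fitted effect of over 70% in size.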 Particulars: Zika NS2B-NS3 unlinked protease, AMC fluorogenic substrate; series mostly up to 54.1 µM. The gist of the method: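 Unlinked Zika NS2B hydrophilic domain–NS3 protease complex at 25 nM in 10 mM Tris-HCl pH 8.0, 0.01% Tween 20, with an AMC peptide substrate. Fluorescence change (340/450 nm) over 15 min at room temperature, normalized to controls, fitted to 4-parameter Hill.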
(In general: qHTS replaces the single test concentration by a dilution series.)

A short description of assay [2]: Primary qHTS for small molecule stabilizers of the endoplasmic reticulum resident proteome: Secreted ER Calcium Modulated Protein (SERCaMP) assay (AID 1508630). Also: % is scaled to controls: 0 for no effect and ±100 for the full control effect. The note with it: SH-SY5Y GLuc-SERCaMP (Gaussia luciferase released on ER calcium loss) secretion, thapsigargin, luminescence; series mostly up to 38.4 µM. The gist of the method: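 The SH-SY5Y reporter protocol was run at 3 concentrations up to 38.3 uM (primary) or 11 concentrations (follow-up): 16 h compound, 100 nM thapsigargin for 4 h, then extracellular luciferase luminescence.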

Assay [3] has as its target Glucocorticoid receptor (Homo sapiens) (UniProt P04150). The experiment in a line: GR-GFP Redistribution (AID 450;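 active = compounds whose dose series gives a full or clear partial fitted curve of increased nuclear translocation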; also: potency is read from the fitted curve at half-maximal effect). Particulars: U2OS GR-GFP nuclear translocation, laser cytometry, 2 h.
For assay [4] the target is unchanged. Nature of the assay: GR-EFC Redistribution (AID 451; calls by dose curve; also: potency is read from the fitted curve at half-maximal effect). Particulars: CHO-K1 GR-EFC translocation, beta-gal luminescence, 2 h. The gist of the method:
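CHO-K1 cells expressing nuclear EA and GR-ED fragments of b-gal; compounds titrated up to 46 uM final, 2 h at 37 C. GR nuclear translocation read as complemented b-gal luminescence after 1 h RT detection.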

Assay [5] addresses Mitogen-activated protein kinase 10 (Mus musculus) (UniProt Q61831). The experiment in a line: JNK3 AlphaScreen Assay (AID 530; active = well fitted curve in either direction with a large enough effect, not every such curve was filed as active;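 also: kinase came from lysate of stimulated human HepG2 cells; signal reports phosphorylation of biotinylated GST-cJun 1-79 at Ser73 with 10 µM ATP; % is scaled to controls: 0 for no effect and ±100 for the full control effect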). Particulars: JNK3 lysate, c-Jun phosphorylation; series mostly up to 57.1 µM. The gist of the method: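 HepG2 lysate (IL-1b/TNFa pre-activated) + biotin-GST-cJun 1-79 + anti-pSer73 cJun; cpd titration, 15 min RT; ATP 10 uM start; Tris pH 7.6, MgCl2, DTT, vanadate; beads in EDTA buffer; AlphaScreen.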
On the technique in general: In Alpha technology, singlet oxygen from a donor bead excites a nearby acceptor bead.

Assay [6] has as its target Cytochrome P450 3A4 (Homo sapiens) (UniProt P08684). Nature of the assay: qHTS Assay for Activators of Cytochrome P450 3A4 (AID 885). Also: nearly all actives have a fitted effect of over 65% in size. Particulars: recombinant CYP3A4, Luciferin-PPXE luminescence, 60 min; series mostly up to 57.1 µM. An outline of the steps: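 CYP3A4 activity: Luciferin-PPXE O-dealkylation, 25uM substrate, 200mM KPO4, RT throughout. Read-out is luciferase luminescence; higher values reflect activation.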

For assay [7], the target named is Ubiquitin carboxyl-terminal hydrolase 1 (Homo sapiens) (UniProt O94782). Nature of the assay: Inhibitors of USP1/UAF1: Pilot qHTS (AID 504865).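 Also: rhodamine fluorescence freed from ubiquitin-rhodamine substrate followed over time; top concentration of the series differs between compounds; % is scaled to controls: 0 for no effect and ±100 for the full control effect; nearly all actives have a fitted effect of over 35% in size.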 The note with it: purified USP1/UAF1, Ub-rhodamine cleavage fluorescence; series mostly up to 114 µM. The gist of the method:
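Kinetic fluorescence assay: 1nM USP1/UAF1, 15 min compound preincubation, then 150nM Ub-Rho; 480/540 nm.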

Assay [8] addresses DNA dC->dU-editing enzyme APOBEC-3G (Homo sapiens) (UniProt Q9HC16). Nature of the assay: qHTS for inhibitors of Vif-A3G interactions: Validation (AID 588379). Also: 0% is about no effect. The note with it: Vif-A3G protein interaction assay; series mostly up to 46.1 µM. The gist of the method:
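Yellow fluorescence (Ex 488, Em 500-530) of Vif-coexpressing HeLa A3G-eYFP cells, scanned by Acumen cytometer, reports blocked A3G degradation. Cells plated at 700/well overnight at 37 deg C before compound addition, then a further overnight compound incubation at 37 deg C.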

Assay [9] is described as follows: Confirmatory qHTS for small molecule stabilizers of the endoplasmic reticulum resident proteome: Secreted ER Calcium Modulated Protein (SERCaMP) assay (AID 1508628). Also: % is scaled to controls: 0 for no effect and ±100 for the full control effect; nearly all actives have a fitted effect of over 40% in size. Particulars: SERCaMP secreted luciferase ER calcium/proteostasis reporter; series mostly up to 76.3 µM. The gist of the method:
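GLuc-SERCaMP-expressing SH-SY5Y cells, pretreated 16 h with compound, are challenged with thapsigargin to empty ER calcium stores; after 4 h, coelenterazine is added directly to the medium and luminescence is imaged.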

A number with no mark means an inactive call. Inconclusive results are not listed. Calls of active or inactive are those of the source. Unless noted, calls follow the shape of the dose curve; as a rule, active = well fitted curve in the direction sought with a large enough effect; inconclusive = small, poorly fitted or top-dose-only effect, or another doubt; inactive = no such curve, though single readings can be large; an effect the other way counts as inactive or inconclusive.

Among the data in PubChem BioAssay (NCATS) are Potency and activity change, negative = inhibition values, retold here.

Glucocorticoid receptor (Homo sapiens), sequence (P04150 whole entry, looked up): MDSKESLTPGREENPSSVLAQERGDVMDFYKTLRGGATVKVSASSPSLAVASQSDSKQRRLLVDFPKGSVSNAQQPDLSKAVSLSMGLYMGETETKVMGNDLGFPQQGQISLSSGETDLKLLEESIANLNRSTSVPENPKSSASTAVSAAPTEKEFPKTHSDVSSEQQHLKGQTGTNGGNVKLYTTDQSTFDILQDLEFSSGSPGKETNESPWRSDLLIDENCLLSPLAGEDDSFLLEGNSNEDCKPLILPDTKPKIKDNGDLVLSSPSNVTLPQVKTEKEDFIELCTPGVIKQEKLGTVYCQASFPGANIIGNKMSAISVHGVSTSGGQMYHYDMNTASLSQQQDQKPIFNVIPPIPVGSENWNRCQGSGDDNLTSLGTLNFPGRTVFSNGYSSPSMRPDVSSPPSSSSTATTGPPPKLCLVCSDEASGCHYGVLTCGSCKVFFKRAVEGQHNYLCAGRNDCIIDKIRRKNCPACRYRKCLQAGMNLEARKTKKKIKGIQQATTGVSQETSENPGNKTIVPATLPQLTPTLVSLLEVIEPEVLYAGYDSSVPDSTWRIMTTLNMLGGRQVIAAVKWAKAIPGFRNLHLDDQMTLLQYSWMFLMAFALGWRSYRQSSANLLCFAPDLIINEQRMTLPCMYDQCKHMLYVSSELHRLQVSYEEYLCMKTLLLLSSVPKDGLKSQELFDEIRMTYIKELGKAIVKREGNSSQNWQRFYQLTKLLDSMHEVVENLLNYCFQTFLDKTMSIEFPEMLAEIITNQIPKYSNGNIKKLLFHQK
DNA dC->dU-editing enzyme APOBEC-3G (Homo sapiens), sequence (Q9HC16 whole entry, looked up): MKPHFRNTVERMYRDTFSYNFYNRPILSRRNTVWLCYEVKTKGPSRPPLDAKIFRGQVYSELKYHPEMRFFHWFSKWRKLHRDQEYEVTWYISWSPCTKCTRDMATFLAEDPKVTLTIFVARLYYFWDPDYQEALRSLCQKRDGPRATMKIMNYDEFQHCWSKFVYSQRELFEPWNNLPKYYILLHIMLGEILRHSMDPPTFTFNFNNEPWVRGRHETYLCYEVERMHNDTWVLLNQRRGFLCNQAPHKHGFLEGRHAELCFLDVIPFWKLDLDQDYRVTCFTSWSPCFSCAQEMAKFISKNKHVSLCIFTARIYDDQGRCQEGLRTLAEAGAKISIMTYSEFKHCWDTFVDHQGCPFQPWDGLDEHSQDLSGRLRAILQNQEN
Cytochrome P450 3A4 (Homo sapiens), sequence (P08684 whole entry, looked up): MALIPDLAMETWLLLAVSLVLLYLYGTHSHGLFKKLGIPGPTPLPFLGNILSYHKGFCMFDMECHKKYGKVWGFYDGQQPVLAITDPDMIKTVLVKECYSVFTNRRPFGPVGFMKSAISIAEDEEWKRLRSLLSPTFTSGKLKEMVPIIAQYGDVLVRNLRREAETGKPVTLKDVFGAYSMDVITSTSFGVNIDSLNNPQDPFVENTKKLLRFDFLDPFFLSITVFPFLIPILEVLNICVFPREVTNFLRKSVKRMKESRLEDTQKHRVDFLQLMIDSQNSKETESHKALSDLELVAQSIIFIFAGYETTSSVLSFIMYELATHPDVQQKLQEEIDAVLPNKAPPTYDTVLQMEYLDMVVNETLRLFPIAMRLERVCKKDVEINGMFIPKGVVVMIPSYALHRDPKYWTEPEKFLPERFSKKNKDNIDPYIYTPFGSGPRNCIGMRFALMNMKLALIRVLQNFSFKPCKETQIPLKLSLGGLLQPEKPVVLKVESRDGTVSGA
Ubiquitin carboxyl-terminal hydrolase 1 (Homo sapiens), sequence (O94782 whole entry, looked up): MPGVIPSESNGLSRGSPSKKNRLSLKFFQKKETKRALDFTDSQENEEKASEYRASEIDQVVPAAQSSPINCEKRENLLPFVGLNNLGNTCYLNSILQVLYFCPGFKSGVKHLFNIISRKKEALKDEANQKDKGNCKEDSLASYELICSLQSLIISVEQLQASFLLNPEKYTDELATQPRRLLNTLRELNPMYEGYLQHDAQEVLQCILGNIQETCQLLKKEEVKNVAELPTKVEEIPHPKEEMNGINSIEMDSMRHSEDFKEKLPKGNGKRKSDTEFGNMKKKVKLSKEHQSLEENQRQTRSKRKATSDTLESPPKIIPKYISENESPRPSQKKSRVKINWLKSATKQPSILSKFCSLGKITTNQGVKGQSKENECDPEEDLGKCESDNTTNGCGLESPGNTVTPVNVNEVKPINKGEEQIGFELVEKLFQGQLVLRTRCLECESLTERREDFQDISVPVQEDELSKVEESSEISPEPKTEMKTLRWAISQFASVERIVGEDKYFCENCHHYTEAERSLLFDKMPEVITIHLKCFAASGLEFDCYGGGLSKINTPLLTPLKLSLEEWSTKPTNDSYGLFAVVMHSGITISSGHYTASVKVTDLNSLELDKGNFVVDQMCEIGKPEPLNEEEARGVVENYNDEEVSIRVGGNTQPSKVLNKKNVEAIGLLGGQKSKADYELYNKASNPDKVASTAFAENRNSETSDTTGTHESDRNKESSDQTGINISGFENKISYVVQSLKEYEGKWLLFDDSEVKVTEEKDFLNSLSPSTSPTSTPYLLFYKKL

As for `N[C@@H](Cc1cc(I)c(Oc2ccc(O)cc2)c(I)c1)C(=O)O`, the Potency entry in assay [1] and in assay [2] was “inactive” throughout.

As for `COc1c(C=O)c(O)cc2c1C(=O)c1ccccc1C2=O`, the Potency entry in [1] and in assay [2] was “inactive” in each case.

Take `CO[C@H]1C[C@@H]2CC[C@@H](C)[C@@](O)(O2)C(=O)C(=O)N2CCCC[C@H]2C(=O)O[C@H](C(C)C[C@H]2CC[C@@H](O)[C@H](OC)C2)CC(=O)[C@H](C)/C=C(\C)[C@@H](O)[C@@H](OC)C(=O)[C@H](C)C[C@H](C)/C=C/C=C/C=C/1C` (some centres undefined): the Potency entry in [1] and in [2] was “inactive” each time.

Consider `O=S(=O)(c1cccc2cnccc12)N1CCNCC1`, for which the Potency in assay [3] and in assay [4] was greater than 46 µM throughout. The Potency entry in assay [5], in assay [6], in assay [7], in assay [8], in [1] and in assay [9] was “inactive” each time.

Consider `N[C@](CC1c2ccccc2Oc2ccccc21)(C(=O)O)[C@H]1C[C@@H]1C(=O)O`, for which the Potency result in assay [1] and in [2] was “inactive” each time.

Turning to `COC(=O)/C=C/c1cccc(N(Cc2ccc(-c3ccc(N(C)C)cc3)cc2)C(=O)C2CCCCC2)c1`, the Potency entry in assay [1] and in [2] was “inactive” throughout.

For `CCCCCCCCCCCCCCCCCCOC[C@H](COP(=O)([O-])OCC[N+](C)(C)C)OC(C)=O`, the activity change, negative = inhibition in assay [1] was 10.6% [at 6.83 µM]; in [2], 33.9% [at 3.88 µM].

Turning to `COC(=O)[C@H](Cc1ccc(C#Cc2ccccc2)cc1)NC(=O)C[C@H]1CCCN(C(=N)N)C1`, the Potency result in assay [1] and in assay [2] was “inactive” in each case.

With `COc1ccc2[nH]cc(CCNC(=O)C3CC3)c2c1`, the Potency result in [1] and in assay [2] was “inactive” in each case.

`CCCCC[C@H](O)/C=C/C=C\C=C\C=C\[C@@H](O)[C@@H](O)CCCC(=O)O`: the values for the activity change, negative = inhibition in [1] and in assay [2] were 15% [at 0.59 µM] and 7.52% [at 0.478 µM], respectively.

In the case of `CS/C(N)=C(C#N)/C(C#N)=C(\N)SC`, the Potency entry in assay [1] and in assay [2] was “inactive” in each case.

Consider `COC(=O)/C=C/c1ccc(C(=O)NCC(=O)N[C@@H](CCC(=O)OC)C(=O)N[C@@H](CC(C)C)C(N)=O)cc1`, for which the Potency result in assay [1] and in [2] was “inactive” throughout.

On to `O=C(O)CCc1cc(I)c(O)c(I)c1`, for which the Potency result in [1] and in assay [2] was “inactive” throughout.

With `C/C(O)=C1\C(=O)[C@@H]2[C@H]3c4c[nH]c5cccc(c45)C[C@H]3C(C)(C)N2C1=O`, the Potency result in [1] and in [2] was “inactive” in each case.

With `Nc1ncnc2c1ncn2C1O[C@H](COP(=O)(O)O)[C@@H](O)[C@H]1O` (some centres undefined), the Potency result in assay [1] and in [2] was “inactive” each time.

In the case of `NC(N)=NCCNS(=O)(=O)c1cccc2cnccc12`, the Potency entry in assay [1] and in [2] was “inactive” each time.

On to `CCCCC/C=C\C/C=C\CCCCCCCC(=O)O[C@@H](CO)COC(=O)CCCCCCCCCCCCCCCCC`, for which the activity change, negative = inhibition was 7.9% [at 6.83 µM] in [1] and 6.55% [at 3.88 µM] in assay [2].

For the molecule `CCCCC[C@H](O)/C=C/[C@H]1C=CC(=O)[C@@H]1CCCCCCC(=O)O`, the activity change, negative = inhibition in [1] is 16.3% [at 6.83 µM]; in [2], -11.3% [at 3.88 µM].

In the case of `CCCCCCCCCCCCCCCC(=O)N[C@@H](COP(=O)(O)O)C(=O)O`, the activity change, negative = inhibition in assay [1] is 6.63% [at 6.83 µM]; in assay [2], 2.76% [at 3.88 µM].

As to `Nc1ncnc2c1ncn2[C@@H]1O[C@H](C(=O)NC2CC2)[C@@H](O)[C@H]1O`, the Potency result in [1] and in assay [2] was “inactive” throughout.

For `CCCCCC(=O)/C=C/C=C\CCCCCCCC(=O)O`, the activity change, negative = inhibition is 0.325% [at 0.59 µM] in assay [1] and -7.64% [at 0.478 µM] in [2].

For `CCCCCCCCCCC/C=C\C/C=C\CCCC(=O)O`, the figures for the activity change, negative = inhibition in assay [1] and in assay [2] were 7.9% [at 6.83 µM] and -21.5% [at 3.88 µM], respectively.

Take `CCCCC[C@H](O)/C=C/[C@H]1C(=O)C=C[C@@H]1C/C=C\CCCC(=O)O`: the activity change, negative = inhibition is 15.7% [at 6.83 µM] in assay [1] and -10.1% [at 3.88 µM] in assay [2].

For `Nc1ncnc2c1ncn2[C@@H]1O[C@H](COP(=O)(O)OP(=O)(O)OC[C@H]2OC(O)[C@H](O)[C@@H]2O)[C@@H](O)[C@H]1O` (some centres undefined), the Potency result in assay [1] and in assay [2] was “inactive” in each case.

Regarding `O=c1ncccn1[C@@H]1O[C@H](CO)C(O)[C@@H]1O` (some centres undefined), the Potency entry in assay [1] and in [2] was “inactive” each time.

`NC(C(=O)O)[C@H](O)C(=O)O` (some centres undefined): the Potency entry in assay [1] and in [2] was “inactive” throughout.

For the molecule `COc1c(O)c2c(=O)cc(OC)c3c4c(OC)cc(=O)c5c(O)c(OC)c(C[C@@H](C)OC(=O)c6ccccc6)c(c(c1C[C@@H](C)OC(=O)Oc1ccc(O)cc1)c23)c54`, the activity change, negative = inhibition was 10.7% [at 4.99 µM] in assay [1] and 121% [at 3.88 µM] in [2].

In the case of `CCCCCCCCCCCCCCC(F)C(=O)O` (centres undefined), the values for the activity change, negative = inhibition in assay [1] and in assay [2] were 19.7% [at 6.83 µM] and 10.1% [at 3.88 µM], respectively.

As to `NC(C(=O)O)c1cccc(O)c1` (centres undefined), the Potency result in [1] and in assay [2] was “inactive” each time.
